The nature of experiment [1]: Tanguay_ZF_120hpf_SOMI_legacy: (Legacy) Oregon State University Tanguay Lab 120 Hour Post-fertilization zebrafish Assay for Somite Malformation (AID 2283647). The method in brief:
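Somitogenesis defects are recorded as binary calls in whole larvae at 120 hpf after continuous static chemical exposure starting at 6 hpf in dechorionated 5D embryos. DMSO serves as negative control and baseline.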

The nature of experiment [2]: Tanguay_ZF_120hpf_CFIN_legacy: (Legacy) Oregon State University Tanguay Lab 120 Hour Post-fertilization zebrafish Assay for Caudal Fin Malformation (AID 2283649). The method in brief: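 Single dechorionated 5D wild-type embryos are dosed at 6 hpf (final DMSO 0.64%) and held statically at 28C. Caudal fin malformation is recorded as present or absent at 120 hpf under brightfield, excluding dead embryos.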

Experiment [3] in a line: Tanguay_ZF_120hpf_PIG_legacy: (Legacy) Oregon State University Tanguay Lab 120 Hour Post-fertilization zebrafish Assay for Pigmentation Malformation (AID 2283650). In short, it runs like this:
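Pigment malformation recorded as a binary call at 120 hpf in zebrafish (Tropical 5D) exposed singly from 6 hpf after pronase dechorionation. Static, sealed, 28C exposure, 0.64% DMSO; mortality excludes scoring; positive-direction fit against DMSO.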

Experiment [4] is described as follows: Tanguay_ZF_120hpf_SWIM_legacy: (Legacy) Oregon State University Tanguay Lab 120 Hour Post-fertilization zebrafish Assay for Swim Bladder Malformation (AID 2283654).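 Note: swim bladder malformation in each larva scored yes or no under brightfield.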 The method in brief:
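Scoring is binary for swim bladder defects at 120 hpf, by brightfield inspection of zebrafish larvae. Embryos were exposed singly from 6 hpf after pronase dechorionation, at 28C with 0.64% DMSO; mortality excluded scoring.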

Experiment [5] can be described thus: Tanguay_ZF_120hpf_TRUN_legacy: (Legacy) Oregon State University Tanguay Lab 120 Hour Post-fertilization zebrafish Assay for Truncated Body (AID 2283655). The method in brief:
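Single dechorionated zebrafish embryos received test chemical from 6 hpf in 0.64% DMSO, kept at 28C. At 120 hpf, brightfield inspection noted any truncated body.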

Experiment [6] in a line: Tanguay_ZF_120hpf_NC_legacy: (Legacy) Oregon State University Tanguay Lab 120 Hour Post-fertilization zebrafish Assay for Notochord and Tail Malformation (AID 2283656). The method in brief:
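Binary notochord-distortion calls, made by brightfield inspection, form the read-out; activity is fitted in the positive direction against DMSO. Exposure ran statically from 6 to 120 hpf at 28C with 0.64% DMSO.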

A short description of experiment [7]: Tanguay_ZF_120hpf_TR_legacy: (Legacy) Oregon State University Tanguay Lab 120 Hour Post-fertilization zebrafish Assay for Touch Response (AID 2283667). In short, it runs like this:
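Binary touch-response endpoint in larvae at 120 hpf after static waterborne exposure from embryo stage (28°C, 0.64% DMSO vehicle, 5 uM trimethyltin chloride as positive control); embryos dead at 24 or 120 hpf excluded; fitted as gain versus DMSO.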

A short description of experiment [8]: CCTE_Padilla_ZF_144hpf_TERATOSCORE: (Legacy) CCTE's 144 Hour Post-fertilization zebrafish Assay Teratoscore, Padilla Lab (AID 2283679; active = hit-call score of the fitted dose curve at least 0.9, where 1 is the maximum; inactive = score below 0.9;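 for AC50: zebrafish embryos with chorions exposed by immersion from 6-8 hpf to 5 dpf with daily renewal; teratogenicity score from eye scoring of death hatching and malformations at 144 hpf; higher score means more developmental defects relative to DMSO baseline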). In short, it runs like this:
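Larvae scored by eye at 144 hpf for death, hatching and malformations after a day in clean Hanks'. Before that, daily-renewed exposure at 80 uM (0.4% DMSO, 26C) from roughly 6-8 hpf through 5 dpf, 4 embryos per chemical.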

Experiment [9] is described as follows: Tanguay_ZF_120hpf_PFIN_legacy: (Legacy) Oregon State University Tanguay Lab 120 Hour Post-fertilization zebrafish Assay for Pectoral Fin Malformation (AID 2283648).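 Note: each larva judged yes or no for fin defect by brightfield with dead larvae skipped.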 In short, it runs like this: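 Pectoral fin malformation was recorded as a binary endpoint at 120 hpf in wild-type Tropical 5D larvae, which had been dechorionated and exposed statically from 6 hpf at 28C in 0.64% DMSO. Dead embryos were excluded.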

Experiment [10] is described as follows: Tanguay_ZF_120hpf_CIRC_legacy: (Legacy) Oregon State University Tanguay Lab 120 Hour Post-fertilization zebrafish Assay for Circulatory Malformation (AID 2283651). The method in brief: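 Static exposure, 6–120 hpf, 28C, sealed and dark; one dechorionated 5D embryo/well; DMSO 0.64% v/v final. Binary circulation endpoint by brightfield; dead embryos not scored.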

Experiment [11] deals with Thyroperoxidase (TPO), gene 54314. Description: CCTE_Simmons_AUR_rTPO: CCTE's Amplex UltraRed Assay for Thyroperoxidase (TPO) Inhibition, Simmons Lab (AID 2283662).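 Note: potency for loss of signal meaning inhibition of peroxidase activity.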 In short, it runs like this:
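Rat thyroid microsomes (5 ug protein) were incubated with test compound (8 concentrations, 5 nM–87.5 uM final, 0.5% DMSO), 25 uM Amplex UltraRed and 300 uM H2O2 in 200 mM phosphate buffer for 30 min at 37C in the dark; fluorescence read at 544/590 nm.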

Experiment [12] in a line: CCTE_Simmons_CellTiterGLO_HEK293T: Viability Assessment in CCTE's Assays for Thyroperoxidase (TPO) Inhibition, Simmons Lab (AID 2283665).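 For AC50: cells exposed to compound for 24 h before readout; actives reduce ATP signal below DMSO vehicle meaning cytotoxicity.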 The method in brief: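 Luminescent ATP readout (CellTiter-Glo, 20 min at room temperature) after 24 hr exposure of HEK293T cells to 5 nM–87.5 uM final compound; signal loss relative to DMSO vehicle indicated cytotoxicity; dichlone titrated as positive control.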

Read-out in experiment [13]: kallikrein-3 (KLK3), KLK3 (gene 354)
In words: LTEA_HepaRG_KLK3: Life Technologies and Expression Analysis (LTEA) Assay for kallikrein-3 (KLK3) using HepaRG (AID 2283652; active = hit-call score of the fitted dose curve at least 0.9, where 1 is the maximum; inactive = score below 0.9). The settings on record: mRNA level, 48 h; actives raise or lower the signal. The method in brief: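 KLK3 transcript levels were measured by TaqMan qRT-PCR with normalisation to three housekeeping genes. HepaRG cultures received chemicals for 48 h at up to 100 uM (half-log, 8 points, 0.5% DMSO vehicle), fitted in both directions against DMSO.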

Read-out in experiment [14]: solute carrier (SLC22A6), SLC22A6 (gene 9356)
In words: LTEA_HepaRG_SLC22A6: Life Technologies and Expression Analysis (LTEA) Assay for solute carrier (SLC22A6) using HepaRG (AID 2283653; active = hit-call score of the fitted dose curve at least 0.9, where 1 is the maximum; inactive = score below 0.9). The settings on record: mRNA level, 48 h; actives raise or lower the signal. In short, it runs like this:
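Gene-expression endpoint in HepaRG hepatic cells: duplicate 8-point concentration-response, highest 100 uM, 48 h treatment in serum-free medium with 0.5% DMSO. SLC22A6 expression measured by qRT-PCR, normalised to ACTB/GAPDH/POLR2A.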

Read-out in experiment [15]: solute carrier (SLC10A1), SLC10A1 (gene 6554)
Description: LTEA_HepaRG_SLC10A1: Life Technologies and Expression Analysis (LTEA) Assay for solute carrier (SLC10A1) using HepaRG (AID 2283657; active = hit-call score of the fitted dose curve at least 0.9, where 1 is the maximum; inactive = score below 0.9). The following applies: mRNA level, 48 h; actives raise or lower the signal. In short, it runs like this: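 SLC10A1 transcript measured by TaqMan qRT-PCR, housekeeping-normalised, after 48 h chemical treatment of human HepaRG cells. Eight concentrations (half-log, max 100 uM, 0.5% DMSO vehicle) in duplicate; fitted bidirectionally against DMSO baseline.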

Read-out in experiment [16]: matrix metalloproteinase-1 (MMP1), MMP1 (gene 4312)
In words: LTEA_HepaRG_MMP1: Life Technologies and Expression Analysis (LTEA) Assay for matrix metalloproteinase-1 (MMP1) using HepaRG (AID 2283658; active = hit-call score of the fitted dose curve at least 0.9, where 1 is the maximum; inactive = score below 0.9). The following applies: mRNA level, 48 h; actives raise or lower the signal. In short, it runs like this: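 In this screen, human liver HepaRG cultures receive each chemical in duplicate for 48 h (top 100 uM, 0.5% DMSO). MMP1 expression is then quantified by TaqMan qRT-PCR with ACTB/GAPDH/POLR2A normalization.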

Read-out in experiment [17]: Cytochrome P450 (CYP24A1_1), CYP24A1 (gene 1591)
Description: LTEA_HepaRG_CYP24A1_1: Life Technologies and Expression Analysis (LTEA) Assay for Cytochrome P450 (CYP24A1_1) using HepaRG (AID 2283671; active = hit-call score of the fitted dose curve at least 0.9, where 1 is the maximum; inactive = score below 0.9). The following applies: mRNA level, 48 h; actives raise or lower the signal. The method in brief:
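Differentiated human HepaRG cells were exposed in duplicate for 48 h in serum-free induction medium to eight concentrations (top 100 uM, half-log steps, 0.5% DMSO). CYP24A1 mRNA was quantified by TaqMan qRT-PCR, normalized to ACTB, GAPDH and POLR2A, and fitted bidirectionally versus DMSO.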

Experiment [18] is described as follows: STM_H9_CystineISnorm_perc: Stemina devTOX quickPredict H9 human embryonic stem cell (hESC)-based Assay for Cystine (CYSS) Metabolite Biomarker, Normalized (AID 2283713; active = hit-call score of the fitted dose curve at least 0.9, where 1 is the maximum; inactive = score below 0.9). In short, it runs like this: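 UPLC-HRMS read-out: endogenous cystine peak area in spent medium, normalized to isotope-labeled internal standard and to median of 0.1% DMSO controls. Pluripotent H9 cells, 72h exposure, daily medium/compound replenishment; medium from last 24h sampled.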

The nature of experiment [19]: STM_H9_OrnCyssISnorm_ratio: Stemina devTOX quickPredict H9 human embryonic stem cell (hESC)-based Assay for Ornithine (ORN):Cystine (CYSS) Ratio (AID 2283714). In short, it runs like this: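 Ratio of internal-standard-normalized ornithine to cystine, measured by UPLC-HRMS in spent media from the last 24 h. H9 cells kept pluripotent, dosed 72 h with daily media and compound renewal; DMSO 0.1% serves as baseline.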

Inconclusive results are not listed. Active and inactive are the calls of the source. Rule for the calls, unless noted: active = hit-call score of the fitted dose curve at least 0.9, where 1 is the maximum; inconclusive = response in the unintended direction; inactive = score below 0.9.

Take `CCOC(=O)C(C)(C)Oc1ccc(Cl)cc1`: the compound was called inactive in experiment [1], in [3], in [4], in experiment [6] and in experiment [7]. The AC50 in experiment [2] was 69.7 µM (active); in experiment [5], 65.3 µM (active); in [8], 2.86 µM (active).

On to `CC(=O)Oc1ccccc1C(=O)O`, for which the call in experiment [9], in [2], in experiment [3], in [5] and in [6] was inactive.

As to `CC(=O)OCCOCCOCCOC(C)=O`, the call in experiment [1], in experiment [9], in [2], in experiment [5] and in experiment [7] was inactive.

On to `Cc1ccc(N(C)C)cc1`, for which the call in experiment [1], in [9], in experiment [3], in [10], in experiment [5] and in experiment [6] was inactive. The call in experiment [12] was inactive. The AC50 in [11] was 11.3 µM (active).

`NCC1(Cc2noc(=O)[nH]2)CCCCC1`: the call in [9], in experiment [2], in experiment [3], in [10], in experiment [5] and in experiment [6] was inactive.

On to `CC1(C)CC(N=C=O)CC(C)(CN=C=O)C1` (stereo unspecified), for which the call in experiment [1], in experiment [9], in experiment [2], in experiment [3], in [5] and in experiment [6] was inactive. The call in [8] was inactive.

Turning to `C1CCC(SSC2CCCCC2)CC1`, the compound was classed as inactive in experiment [1], in experiment [9], in experiment [2], in [13], in experiment [14] and in experiment [5]. In addition, the call in experiment [6], in [15], in [16], in experiment [17] and in experiment [8] was inactive.

On to `COc1ccc(S(=O)(=O)N2C(=O)[C@@](c3ccccc3OC)(N3C[C@H](O)C[C@H]3C(=O)N(C)C)c3cc(Cl)ccc32)c(OC)c1`, for which the outcome in [1], in experiment [9], in experiment [2], in [3], in [5] and in [6] was inactive. Moreover, the result in experiment [18] and in experiment [19] was inactive.

Take `O=c1[nH]cc(F)c(=O)[nH]1`: the compound was called inactive in experiment [1], in experiment [9], in experiment [2], in experiment [3], in experiment [5] and in experiment [6]. Besides, the outcome in experiment [7] was inactive. Also, the AC50 is 2.71 µM (active) in experiment [18] and 3 µM (active) in experiment [19].

Regarding `CC1(C)NC(=O)NC1=O`, the compound was called inactive in experiment [9], in experiment [2], in experiment [4], in experiment [5], in experiment [6] and in experiment [8].

Regarding `CC(C)(C)c1cc(O)c(C(C)(C)C)cc1O`, the call in experiment [1], in experiment [2], in [3], in [10], in [4] and in [5] was inactive. Further, the values for the AC50 in experiment [11], in experiment [12] and in experiment [8] were 3.58 µM (active), 27.5 µM (active) and 1.19 µM (active), respectively.

Regarding `COCCOCCOC`, the call in [1], in experiment [9], in experiment [2], in experiment [3], in [5] and in experiment [6] was inactive. Moreover, the compound was classed as inactive in experiment [8], in [18] and in [19].

Source of the values: PubChem BioAssay (EPA / NIEHS).
